# Screening results deposited in PubChem by National Center for Advancing Translational Sciences (NCATS).
# DT40 TDP1 CPT: growth inhibition of DT40 Tdp1-/-;hTDP1 cells with camptothecin (screen for TDP1 inhibitors); Potency, µM (series often up to 46.2 µM), for inactives: top-dose activity change, negative = growth inhibition, hits mostly inhibitors; hit rate 12% among 420,000; chicken DT40 Tdp1-/-;hTDP1 cells + 20 nM CPT, ATP luminescence, 48 h; note: % is set by controls: 0 for no effect and ±100 for the full control effect; nearly all actives have a fitted effect of over 55% in size
#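 Cell growth measured by CellTiter-Glo luminescence after a minimum 48 h, 37 C compound exposure with 20 nM CPT in Tdp1-knockout DT40 cells stably expressing hTDP1, seeded 400/well; qHTS titration format.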
# ClpP mod: qHTS Assay for Activators of ClpP; hit rate 1.9% among 340,000; Potency, µM (doses to about 57.5 µM), for inactives: at the highest dose activity change, negative = active; purified B. subtilis ClpP, FRET peptide cleavage, 20 min; active = well fitted falling curve with a large enough effect; inconclusive = small, poorly fitted or top-dose-only effect; inactive = no such curve, though single readings can be large or run the other way; note: the source files actives as falling curves though it sought activators and does not explain the sign; nearly all actives have a fitted effect of over 65% in size
# Target sequence (P80244 whole entry, looked up): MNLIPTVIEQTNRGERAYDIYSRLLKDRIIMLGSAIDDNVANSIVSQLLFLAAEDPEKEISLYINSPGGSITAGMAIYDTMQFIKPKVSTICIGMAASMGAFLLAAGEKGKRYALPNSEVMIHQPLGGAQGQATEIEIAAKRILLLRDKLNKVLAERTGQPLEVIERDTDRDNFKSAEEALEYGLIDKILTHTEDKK
#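 FRET quenching reversal measured ClpP activation: 10 microg/mL B. subtilis ClpP at pH 8 with the FRET-FV decapeptide, read at 430 nm after 320 nm excitation. The 20-min minus 0-min signal was scaled between DMSO/no-enzyme wells and ADEP (5.8 microM final).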
# TDP1 cell noCPT: qHTS for Inhibitors of human tyrosyl-DNA phosphodiesterase 1 (TDP1): qHTS in cells in absence of CPT; Potency, µM (doses to about 46.2 µM), for the others: at the top dose activity change, negative = growth inhibition, actives largely listed as inhibitors; AID 686978, 2013; DT40 Tdp1-/- hTDP1 cells, no CPT, ATP luminescence, 48 h; hit rate 15% among 420,000; note: % is set by controls: 0 for no effect and ±100 for the full control effect; nearly all actives have a fitted effect of over 55% in size
#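 Chicken DT40 Tdp1-/- cells complemented with human TDP1, screened without camptothecin (DMSO vehicle only), 400 cells/well. Compounds pin-transferred, cells incubated at 37 °C for at least 48 hr. Growth read as ATP-dependent luminescence (CellTiter-Glo, 30 min at RT).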
# TDP1 inh: TDP1 (human) enzyme inhibition. hit rate 0.28% among 350,000. recombinant TDP1, AlphaScreen DNA substrate cleavage. Potency, µM (top dose mostly 130 µM), for inactives: at the top dose activity change, negative = inhibition, most hits filed as inhibitors; note: % is set by controls: 0 for no effect and ±100 for the full control effect; nearly all actives have a fitted effect of over 40% in size
#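 Here, a 5' biotin and 3' phosphotyrosine-FITC DNA oligonucleotide reports Tdp1 activity: intact substrate bridges AlphaScreen beads, while cleavage leaves a 3' phosphate and drops signal. All incubations at room temperature.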
# Numbers without * were called inactive; u = inconclusive; x = not tested or not shown; [ ] = another dose, or the depositor's remark. An excerpt weighted towards active compounds, which were near 17% of everything screened. Unless noted, calls come from the whole dose curve; as a rule, active = well fitted curve in the direction sought with a large enough effect; inconclusive = small, poorly fitted or top-dose-only effect, or another doubt; inactive = no such curve, though single readings can be large; an effect the other way counts as inactive or inconclusive. Potency is the fitted concentration of half-maximal effect.
SMILES,DT40 TDP1 CPT,ClpP mod,TDP1 cell noCPT,TDP1 inh
COc1cc(=O)n2c(c1C(=O)NC(C)c1ccco1)CCN(C(=O)c1ccnc(Cl)c1)CC2 (stereo unspecified),15%[9.04 µM],x,-2%,x
CNC(=O)[C@H]1O[C@@H](n2cnc3c(N)ncnc32)[C@H](O)[C@@H]1O,-1%,x,-11%,7%
C=COC(=O)NC1CCc2cc(OC)c(OC)c(OC)c2-c2ccc(SC)c(=O)cc21 (stereo unspecified),0.026µM*,-2%,0.016µM*,x
Fc1ccccc1-c1nc(NCC2CC2)nc2ccsc12,u,4%,u,x
C/C(=C\c1ccco1)CN1CCOc2ccc(C(C)(O)COc3ccccc3)cc2C1 (stereo unspecified),19%[9.04 µM],x,u,x
COc1cccc(NC(=O)CSc2nc3ccccc3c(=O)n2C)c1,16µM*,0%,23µM*,2%
Cc1ccc(CNC(=O)CN2C(=O)COc3ccc(S(=O)(=O)N4CCC(C)CC4)cc32)cc1,u,-2%,-29%,6%
COc1ccc(-n2nc(C(=O)NCC(=O)NCc3ccc(F)cc3)c3ccccc3c2=O)cc1,-26%,x,18µM*,1%
O=C(CCS(=O)(=O)Cc1cccc(Cl)c1)NCCc1ccccc1,-3%,-1%,-29%,x
O=C1[C@H](Cc2ccccc2)NCCCC[C@H](c2ccco2)N1Cc1ccccc1,13µM*,-3%,21µM*,x
O=C1C(=O)N(CCN2CCOCC2)C(c2ccccn2)/C1=C(/O)c1ccc(F)cc1 (stereo unspecified),u,-1%,23µM*,4%
C#CCN1C=C(C(=O)OCC)C(C)NS1(=O)=O (stereo unspecified),3%,0%,6%,-1%[56.1 µM]
Cc1ccc(NC(=O)C2=C(C(=O)O)CCCC2)cc1F,2%,x,-11%,6%
O=C(c1cccs1)N1CCCc2cc(NS(=O)(=O)c3cc(F)ccc3F)ccc21,u,-2%,u,1%
O=C(Nc1ccc2nc(-c3ccccc3)[nH]c2c1)c1cccs1,26µM*,-1%,13µM*,3%
CCOC(=O)c1c(NC(=O)COc2ccc(C)cc2C(C)(C)C)sc2c1CCC(C)C2 (stereo unspecified),5%,-23%,-22%,2%[12.3 µM]
CCc1ccc(Nc2c([N+](=O)[O-])c(=O)oc3ccccc23)cc1,u,-2%,7.3µM*,4%
CCOc1ccc(C(=O)Nc2ccccc2CC)cc1[N+](=O)[O-],-3%,0%,-21%,0%
COc1ccc(OC)c(NC(=O)c2cccc(S(=O)(=O)N(Cc3ccccc3)c3ccccc3OC)c2)c1,6.5µM*,-13%,u,5%
CC(=O)c1cccc(NC(=O)c2sc3nc4c(cc3c2N)CCCC4)c1,u,-2%,u,x
Cc1cc(C)cc(-n2cnc3cc(C(=O)NC4CCCCCC4)ccc32)c1,u,-9%,u,5%
COc1ccc(Cl)cc1-c1cc(C(=O)Nc2ccc(C(C)(C)C)cc2)[nH]n1,21µM*,-18%,15µM*,x
CCOC(=O)Cc1csc(NC(=O)Nc2ccc(F)cc2)n1,u,0%,18µM*,-5%
COc1ccc(CCNC(=O)CCCn2c(=O)c3ccccc3n(Cc3c(C)cc(C)cc3C)c2=O)cc1OC,2%,-3%,2%,-1%
c1ccc(CN2CCC3CC2c2cc(N4CCCCC4)ccc23)cc1 (stereo unspecified),u,0%,u,x
SMILES,DT40 TDP1 CPT,ClpP mod,TDP1 cell noCPT,TDP1 inh
Cc1cccc(-c2cc3nc4c(c(N5CCCC(O)C5)n3n2)CCC4)c1 (stereo unspecified),u,-11%,26µM*,0%
Cc1cccc(-c2nc(CN3CCCC(C(=O)NCc4ccc(Cl)cc4)C3)c(C)o2)c1 (stereo unspecified),-86%,0%,7.3µM*,10%
Nc1o[nH]c(=O)c1C1CCCCC1,-10%,x,3%,x
N#CC(C(=O)NC1CCCCC1)c1nc2ccccc2nc1N1CCN(c2ccc(F)cc2)CC1 (stereo unspecified),x,x,x,0%
COc1ccc(CN2C(=O)c3cccc4cccc2c34)cc1F,-23%,x,-23%,50µM*
COc1ccc(CCNC(=O)CCc2cn(Cc3ccc(F)cc3)c3ccccc23)cc1OC,u,-13%,16µM*,8%
N#Cc1ccccc1S(=O)(=O)N1CCN(C(=O)CN2CCCSc3ccccc32)CC1,-2%,0%,10%,1%[56.1 µM]
COc1ccc(CN2C(=O)C(NC(=O)c3ccccc3OC)(C(F)(F)F)N=C2c2ccccc2)cc1 (stereo unspecified),18µM*,-2%,15µM*,-5%
C/C(=C/c1ccccc1)C(=O)N1CCN(c2ccc(F)cc2)CC1,-6%,-3%,u,x
COc1ccc(OC)c(S(=O)(=O)N/N=C\c2cn(CC(N)=O)c3ccccc23)c1,13µM*,-2%,u,2%
Oc1ccc(Br)cc1/C=N/NC(=S)NCCc1ccccc1,u,x,16µM*,-2%
Cc1ccc(C(=O)NNC(=O)c2ccc(S(=O)(=O)N(C)c3ccccc3)cc2)cc1,-1%,-2%,-4%,-8%
Cc1nnc(NC(=O)c2ccc(S(=O)(=O)N3CCCCC3C)cc2)o1 (stereo unspecified),-22%,-9%,-20%,4%
